Shown is part of a subset that was picked to be rich in hits.
YopH inh: blocks Yersinia enterocolitica YopH tyrosine phosphatase | fluorescence Ex485/Em525 | inhibition, % (no concentration beside the values) | 140,000 tested, 0.16% active; in the data active means inhibition above about 50%
RmlCD inh 1536: blocks M. tuberculosis RmlC and RmlD coupled enzymes; P9WH09+P9WH11; RmlC+RmlD coupled enzyme assay, percent inhibition; primary screen in compound mixtures; inhibition, % at 3.6 µM; 160,000 tested, 0.03% active; AID 1533; in the data active means inhibition mostly above about 34%, no sharp cut-off
Target sequence (P9WH09 whole entry, looked up): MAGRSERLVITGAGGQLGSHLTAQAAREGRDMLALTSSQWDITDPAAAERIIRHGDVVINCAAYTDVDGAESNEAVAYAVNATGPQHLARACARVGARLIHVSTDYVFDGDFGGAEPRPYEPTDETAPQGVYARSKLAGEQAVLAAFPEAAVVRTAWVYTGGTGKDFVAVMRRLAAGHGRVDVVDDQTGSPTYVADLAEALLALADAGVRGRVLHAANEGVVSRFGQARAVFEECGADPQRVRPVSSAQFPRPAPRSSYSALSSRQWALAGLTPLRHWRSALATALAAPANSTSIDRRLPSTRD
Target sequence (P9WH11 whole entry, looked up): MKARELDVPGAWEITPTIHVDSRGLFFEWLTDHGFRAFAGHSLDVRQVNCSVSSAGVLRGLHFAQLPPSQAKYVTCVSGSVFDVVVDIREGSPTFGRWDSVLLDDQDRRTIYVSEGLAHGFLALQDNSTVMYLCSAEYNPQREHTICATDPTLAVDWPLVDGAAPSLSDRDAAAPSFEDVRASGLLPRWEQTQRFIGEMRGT
Hits are given with their value; 0 = inactive; - = not tested or not shown.

SMILES	YopH inh	RmlCD inh 1536
O=[N+]([O-])c1ccc(C=Nc2ccc(Cl)c([N+](=O)[O-])c2)s1	-	0
CCN(CC)CCCNC(=O)Cc1c(C(=O)O)n(C)c2ccccc12	52	0
CCC(C)C(NS(=O)(=O)c1ccc(C)cc1)C(=O)Oc1ccc2c3c(c(=O)oc2c1)CCC3 (stereo not drawn)	0	-
COc1ccc(CN(C)CC(=O)Nc2ccc(Cl)cc2C(F)(F)F)c(OC)c1	0	-
O=C(CCN1C(=O)C2CCCCC2C1=O)Nc1nc(-c2ccccc2)cs1 (stereo not drawn)	-	0
O=C(c1ccc(Cl)cc1)[C@@H]1[C@@H]2C(=O)N(c3ccc(Cl)cc3)C(=O)[C@@H]2C2c3ccccc3C=NN21 (stereo partly drawn)	0	0
COCCCNC(=O)C1CCCN(C(=O)Nc2ccc(OC)cc2)C1 (stereo not drawn)	53	-
CCCn1c2c(c(O)c(C(=O)Nc3nc4ccccc4s3)c1=O)CCCC2	-	0
CCN(CC)c1ccc(/C=N/NC(=O)OC)c(O)c1	0	-
O=c1[nH]c(-c2ccccn2)cc2ccccc12	0	0
CCOC(=O)CNc1c(-c2ccc(F)cc2)nc2cnccn12	0	51
COc1ccc(Cc2nnc(NC(=O)c3cccc([N+](=O)[O-])c3)s2)cc1	0	0
COC(=O)c1ccc(NC(=O)C2C3CCC(C3)C2C(=O)O)cc1 (stereo not drawn)	0	-
O=C(O)Cc1ccc(C(=O)c2ccccc2F)s1	0	0
Cc1ccc(S(=O)(=O)Nc2ccc(O)c(Sc3ncn[nH]3)c2)cc1	-	0
O=C(O)CCN1Cc2ccccc2C1=O	0	0
O=c1c2ccccc2[nH]c(=S)n1-c1cccc(S(=O)(=O)N2CCCC2)c1	0	0
Cc1cc2ccccc2c(=O)[nH]1	0	0
CCOC(=O)c1nc(NCc2ccccc2F)c2ccccc2n1	-	0
Cn1c(CS/C(N)=N/N=C/c2ccccc2)c(Br)c(=O)n1-c1ccccc1	0	-
CCCCC1=CC2=CC(=O)C(C)(OC(=O)CC)C(=O)C2=CN1Cc1ccc2c(c1)OCO2 (stereo not drawn)	-	0
O=C(N/N=C/c1ccc(F)c(F)c1)c1cc2c(s1)-c1ccccc1CC2	0	0
COCCn1nnnc1SCC(=O)Nc1ccc2c(c1)OCO2	-	0
CCNC(=O)c1cc2c(=O)n3cccc(C)c3nc2n(Cc2ccc(C)cc2)c1=N	0	57
NC(=O)c1ccc(N=Cc2ccc([N+](=O)[O-])s2)cc1	92	-
SMILES	YopH inh	RmlCD inh 1536
CCN1CCN(c2cc(C)c3cc(NC(=S)N4CCCC(C)C4)ccc3n2)CC1 (stereo not drawn)	-	0
CCOc1ccc(-c2nnc3ccc(SCC(=O)Nc4nc5ccc(C)cc5s4)nn23)cc1	0	0
CC(C)CC(C(=O)Oc1ccc2c3c(c(=O)oc2c1)CCC3)N1C(=O)c2ccccc2C1=O (stereo not drawn)	0	55
COc1ccc2c(c1)c(=O)cc(C)n2CC(=O)NCc1ccco1	93	-
CCN(CC)CCNC(=O)Cc1c(C(=O)O)n(C)c2ccccc12	0	-
Cc1ccc(S(=O)(=O)/N=C2/C=C(Sc3ncn[nH]3)C(=O)c3ccccc32)cc1	100	-
COC(=O)c1c(-c2c(Cl)cccc2Cl)noc1C(=O)NN	-	0
COc1ccc(CN2C(=O)c3ccccc3C(/C=N\OCc3ccc(F)cc3)C2=O)cc1 (stereo not drawn)	59	0
CC(C)(C)c1cc(OC(=O)c2ccncc2)ccc1O	57	-
CCN1CCN(C(=O)NCc2ccccc2)CC1	-	0
CCOc1ccccc1NC(=O)N1CCC(C(=O)c2ccc(F)cc2)CC1	0	0
CC(C)(C)C(=O)[C@@H]1[C@@H]2C(=O)N(Cc3ccccc3)C(=O)[C@@H]2[C@H]2c3ccccc3C=CN12	0	0
Cc1ccc(NC(=O)c2ccnc(C(C)(C)C)c2)cc1	68	-
Cc1ccsc1/C=N/NS(=O)(=O)c1ccc([N+](=O)[O-])cc1	0	0
O=C(O)C[C@@H]1C(=O)O[C@@H]2C(COC(=O)c3cc(O)c(O)c(O)c3)O[C@@H](OC(=O)c3cc(O)c(O)c(O)c3)[C@@H](OC(=O)c3cc(O)c(O)c4c3[C@H]1[C@H](O)C(=O)O4)[C@H]2OC(=O)c1cc(O)c(O)c(O)c1 (stereo partly drawn)	-	0
Cc1ccc(S(=O)(=O)NNC(=O)c2ccoc2C)cc1	-	0
CCn1cnc2cc([N+](=O)[O-])ccc21	-	0
CCCN1CCCc2cc(CN)ccc21	84	0
Cc1ccc(C2c3c(oc4ccccc4c3=O)C(=O)N2c2nncs2)cc1 (stereo not drawn)	-	0
CC(=O)[C@@H]1[C@@H]2C(=O)N(C3CCCCC3)C(=O)[C@@H]2C2c3ccccc3C=CN21 (stereo partly drawn)	0	0
COC(=O)Cc1cnc(NC(=O)C2C3CCC(C3)C2C(=O)O)s1 (stereo not drawn)	51	0
O=C1c2ccccc2C(=O)C12OC2c1cccc2ccccc12 (stereo not drawn)	99	0
COc1ccc(-n2c(=O)c3ccccc3n(CC(=O)NCc3ccco3)c2=O)cc1	-	0
CCN(CC)c1ccc(C=Nc2cc(C)cc(C)c2)c(O)c1	0	0
COc1ccccc1NC(=O)N1CCC(C(=O)c2ccc(F)cc2)CC1	56	0
SMILES	YopH inh	RmlCD inh 1536
CCC(=O)N1Cc2ccccc2-c2ccccc2C1=O	52	-
N#Cc1nc(-c2cccs2)oc1NCCCN1CCOCC1	51	0
Cc1ccc(NC(=O)C2CC(=O)N/C(=N/N=C/c3ccco3)S2)cc1C (stereo not drawn)	0	0
O=C(c1ccco1)[C@@H]1[C@@H]2C(=O)N(c3ccc(F)cc3)C(=O)[C@@H]2C2c3ccccc3C=CN21 (stereo partly drawn)	74	0
Cc1ccc2c(c1)CCCN2N=O	0	0
CCCn1c(=O)c(C(=O)OCC)c(O)c2cc(Br)ccc21	-	0
CC[C@@H](NS(=O)(=O)c1ccc(C)cc1)C(=O)Oc1ccc2c3c(c(=O)oc2c1)CCC3	0	46
O=C1CCCCC1c1cccc2ccccc12 (stereo not drawn)	0	0
Oc1ccc2ccccc2c1C=NC12CN3CCN(CN(C3)C1)C2	82	0
COc1cccc(C2C(C(C)=O)=C(O)C(=O)N2CCNCCO)c1 (stereo not drawn)	-	0
Cc1ccc(CNC(=O)CSc2nc3ccsc3c(=O)n2Cc2ccc(C(=O)O)cc2)cc1	-	0
Cc1ccc(S(=O)(=O)/N=C2/C=C(Sc3ncn[nH]3)C(=O)c3ccccc32)c(C)c1	101	0
CCOC(=O)CSc1ccc(C(=O)Nc2ccc(OC)cc2)cn1	-	0
CC(C)OP(=O)(OC(C)C)C(Nc1ccccc1)c1cccnc1 (stereo not drawn)	-	0
COc1cc([N+](=O)[O-])ccc1NC(=O)NCc1ccco1	-	0
OCC(CO)(CO)N=Cc1c(O)ccc2ccccc12	0	0
Cc1ccc(NC(=S)N/N=C/c2ccc([N+](=O)[O-])s2)cc1	0	0
CCCCCCCC1=CC2=CC(=O)C(C)(OC(C)=O)C(=O)C2=CN1CCc1ccccc1 (stereo not drawn)	50	-
CC(=O)[C@H]1[C@@H]2C(=O)N(c3cccc(Cl)c3)C(=O)[C@@H]2[C@H]2c3ccccc3C=CN21	67	0
O=C(c1ccccc1)N1CCN(C(=S)NCc2ccco2)CC1	-	0
CC(C)c1ccc(S(=O)(=O)/N=C2/C=C(Sc3ncn[nH]3)C(=O)c3ccccc32)cc1	101	0
O=C(c1ccco1)[C@@H]1[C@@H]2C(=O)N(c3ccc(Br)cc3)C(=O)[C@@H]2C2c3ccccc3C=CN21 (stereo partly drawn)	88	-
CCN(CC)c1ccc(C=Nc2ccccc2)c(O)c1	52	-
